Our source for the Potency values is PubChem BioAssay (NCATS).

Inconclusive results are not listed. Active and inactive are the calls of the source. Calls come from the whole dose curve; as a rule, active = well fitted inhibition curve with a large enough effect; inconclusive = small, poorly fitted or top-dose-only effect; inactive = flat fitted curve, though single readings scatter.

Common to all, as to assay: qHTS profiling for inhibitors of Plasmodium falciparum proliferation (AID 504749); note: nearly all actives have a fitted effect of over 60% in size
What all share (details): P. falciparum in erythrocytes, SYBR Green DNA, 72 h; series mostly up to 28.7 µM
For orientation: Quantitative high-throughput screening tests each substance at several concentrations.

One assay has as its system CP201. An outline of the steps:
(§1)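 Infected RBCs, 0.3% parasitemia/2.5% Hct final; cpd 72 h, 37 C, 5% CO2; lysis buffer with saponin/triton/SYBR Green I, o/n RT dark; FI 485/535; norm. to artemisinin (0.29 uM) and DMSO.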

A further assay concerns CP203. An outline of the steps: as §1
A further assay concerns CP211. An outline of the steps: as §1
The next assay concerns CP215. The method, boiled down: as §1
The next assay deals with CP217. An outline of the steps:
as §1

In another assay the test system is CP237. The method, boiled down:
as §1

The next assay deals with CP238. The method, boiled down: as §1
For the next assay, the system named is CP247. The method, boiled down: as §1
In the next assay the test system is CP250. An outline of the steps: as §1
A further assay has as its system CP252. An outline of the steps:
as §1
Potency is the fitted concentration of half-maximal effect.

As for `c1cnc(N2CCN(Cc3ccc4c(c3)OCO4)CC2)nc1`, the Potency result with CP201, in the assay with CP203, in the assay with CP211, with CP215, in the assay on CP217 and in the assay on CP237 was “inactive” in each case. In addition, the Potency entry with CP238, in the assay with CP247, in the assay with CP250 and with CP252 was “inactive” in each case.

As for `Cc1scc2c1N(C(=O)CN1CCN(C)CC1)c1ccccc1NC2=O`, the Potency entry in the assay with CP201, in the assay with CP203, in the assay with CP211, with CP215, in the assay on CP217 and with CP237 was “inactive” in each case. The Potency entry in the assay with CP238, with CP247, in the assay with CP250 and in the assay on CP252 was “inactive” in each case.

For the compound `CCO/C([O-])=N/c1c[n+](N2CCOCC2)no1`, the Potency result with CP201, with CP203, in the assay with CP211, in the assay on CP215, with CP217 and in the assay on CP237 was “inactive” each time. Moreover, the Potency result with CP238, in the assay on CP247, in the assay with CP250 and with CP252 was “inactive” in each case.

`O=c1[nH]c(=O)n([C@H]2C[C@H](O)[C@@H](CO)O2)cc1Br`: the Potency result in the assay with CP201, in the assay on CP203, in the assay with CP211, in the assay on CP215, in the assay on CP217 and in the assay on CP237 was “inactive” each time. Moreover, the Potency result with CP238, in the assay with CP247, with CP250 and with CP252 was “inactive” in each case.

`Nc1nc(N)c2nc(-c3ccccc3)c(N)nc2n1`: the Potency entry in the assay with CP201, in the assay on CP203, in the assay with CP211, in the assay on CP215, in the assay on CP217 and with CP237 was “inactive” throughout. The Potency result with CP238, with CP247, in the assay on CP250 and in the assay with CP252 was “inactive” each time.

With `O=C(CCNNC(=O)c1ccncc1)NCc1ccccc1`, the Potency result with CP201, with CP203, in the assay on CP211, in the assay on CP215, in the assay on CP217 and with CP237 was “inactive” throughout. Further, the Potency entry in the assay on CP238, with CP247, in the assay on CP250 and in the assay with CP252 was “inactive” in each case.

As to `O=C(O)CCCCCCCC(=O)O`, the Potency result with CP201, in the assay on CP203, in the assay with CP211, in the assay on CP215, in the assay on CP217 and in the assay with CP237 was “inactive” each time. Further, the Potency result in the assay on CP238, with CP247, in the assay on CP250 and in the assay on CP252 was “inactive” each time.

On to `CCN1CCC[C@H]1CNC(=O)c1c(O)c(Cl)cc(Cl)c1OC`, for which the Potency entry in the assay with CP201, in the assay with CP203, with CP211, with CP215, in the assay with CP217 and with CP237 was “inactive” each time. The Potency entry in the assay with CP238, in the assay with CP247, with CP250 and in the assay on CP252 was “inactive” throughout.

Turning to `NCCCNCCSP(=O)(O)O`, the Potency result in the assay with CP201, in the assay with CP203, with CP211, in the assay on CP215, in the assay on CP217 and in the assay on CP237 was “inactive” in each case. Also, the Potency entry with CP238, with CP247, with CP250 and in the assay on CP252 was “inactive” each time.

Regarding `CCn1ccnc1CC1COc2ccccc2O1` (centres undefined), the Potency result with CP201, in the assay on CP203, in the assay on CP211, in the assay on CP215, in the assay with CP217 and with CP237 was “inactive” each time. For the same compound, the Potency entry in the assay on CP238, in the assay with CP247, in the assay on CP250 and with CP252 was “inactive” each time.

Consider `CCN(CC)CCCN(c1ccccc1)C1Cc2ccccc2C1`, for which the Potency with CP201 is 7.57 µM (active); in the assay with CP203, 6.75 µM (active); in the assay with CP211 it was 12 µM (active); in the assay on CP215 it was 8.49 µM (active); with CP217, 5.62 µM (active); in the assay with CP237 it was 2.82 µM (active). In addition, the Potency with CP238 is 11.2 µM (active); with CP247 it was 8.91 µM (active); in the assay on CP250, 7.94 µM (active); in the assay with CP252, 10 µM (active).

For the compound `CNC1(C)C2CCC(C2)C1(C)C` (centres undefined), the Potency result in the assay on CP201, with CP203, in the assay with CP211, with CP215, in the assay on CP217 and with CP238 was “inactive” in each case. The Potency entry in the assay on CP247, in the assay on CP250 and in the assay on CP252 was “inactive” throughout. Moreover, the Potency in the assay with CP237 is 7.94 µM (active).

As for `O=C(O)CN(CCOCCOCCN(CC(=O)O)CC(=O)O)CC(=O)O`, the Potency result with CP201, with CP203, in the assay on CP211, with CP215, in the assay with CP217 and with CP237 was “inactive” throughout. In addition, the Potency result in the assay on CP238, in the assay on CP247, in the assay on CP250 and in the assay on CP252 was “inactive” in each case.

Turning to `CC1=NS(=O)(=O)c2cc(Cl)ccc2N1`, the Potency result in the assay with CP201, in the assay on CP203, in the assay with CP211, in the assay on CP215, in the assay on CP217 and in the assay on CP237 was “inactive” each time.

Consider `CC(=O)[C@@]1(O)CC[C@H]2[C@@H]3CCC4=CC(=O)CC[C@]4(C)[C@H]3CC[C@@]21C`, for which the Potency entry in the assay with CP201, with CP203, in the assay on CP211, in the assay on CP215, with CP217 and in the assay with CP237 was “inactive” each time. Further, the Potency result in the assay with CP238, in the assay on CP247, in the assay with CP250 and in the assay with CP252 was “inactive” in each case.

Consider `O=C(O)CP(=O)(O)O`, for which the Potency entry in the assay on CP201, in the assay on CP203, in the assay with CP211, in the assay on CP215, in the assay with CP217 and in the assay with CP237 was “inactive” throughout. The Potency entry with CP238, with CP247, in the assay with CP250 and in the assay on CP252 was “inactive” each time.

On to `CCCCCN(CCCCC)C(=O)C(CCC(=O)O)NC(=O)c1ccc(Cl)c(Cl)c1` (centres undefined), for which the Potency entry in the assay on CP201, in the assay with CP203, in the assay on CP211, in the assay on CP215, in the assay on CP217 and in the assay with CP237 was “inactive” each time. For the same compound, the Potency result with CP238, in the assay on CP247, with CP250 and with CP252 was “inactive” each time.

In the case of `CCCOc1ccccc1-c1nc2n[nH]nc2c(=O)[nH]1`, the Potency result with CP201, in the assay on CP203, with CP211, with CP215, with CP217 and with CP237 was “inactive” throughout. Also, the Potency result in the assay with CP238, with CP247, in the assay on CP250 and in the assay with CP252 was “inactive” each time.

Regarding `Cc1ccc(Cl)c(Nc2ccccc2C(=O)O)c1Cl`, the Potency result in the assay on CP201, with CP203, in the assay on CP211, in the assay on CP215, with CP217 and with CP238 was “inactive” throughout. The Potency entry in the assay with CP247, in the assay with CP250 and in the assay with CP252 was “inactive” each time.

As for `COc1cc2c(cc1OC)-c1cc(=Nc3c(C)cc(C)cc3C)n(C)c(=O)n1CC2`, the Potency in the assay with CP201 was 4.26 µM (active); in the assay with CP203, 7.57 µM (active); in the assay with CP215 it was 5.36 µM (active); in the assay on CP217 it was 3.55 µM (active); with CP237 it was 3.16 µM (active); in the assay with CP238 it was 10 µM (active). Moreover, the results for the Potency in the assay on CP247, in the assay on CP250 and with CP252 were 5.62 µM (active), 3.55 µM (active) and 11.2 µM (active), respectively.

`CC(C(=O)O)c1ccc(CC2CCCC2=O)cc1` (centres undefined): the Potency entry with CP201, in the assay with CP203, in the assay on CP211, in the assay on CP215, in the assay on CP217 and in the assay on CP237 was “inactive” in each case. Also, the Potency result in the assay with CP238, in the assay on CP247, with CP250 and in the assay with CP252 was “inactive” throughout.
